What all share (test): NCI-60 one-dose screen, 48 h (100 = growth as untreated, 0 = no growth, -100 = all killed)
Assay [1] has as its system HT29 colon. Conditions: 10 µM unless noted.
Assay [2] relates to SNB-75 CNS. The conditions noted are these: 10 µM unless noted.
Assay [3] deals with SNB-19 CNS. The conditions noted are these: 10 µM unless noted.
The subject of assay [4] is U251 CNS. The conditions noted are these: 10 µM unless noted.
Assay [5] deals with PC-3 prostate. The conditions noted are these: 10 µM unless noted.
The subject of assay [6] is SK-MEL-5 melanoma. The conditions noted are these: 10 µM unless noted.
Assay [7] deals with UACC-62 melanoma. Conditions: 10 µM unless noted.
In assay [8] the test system is LOX IMVI melanoma. The conditions noted are these: 10 µM unless noted.
The test system of assay [9] is SK-MEL-28 melanoma. Conditions: 10 µM.
Assay [10] relates to SK-MEL-2 melanoma. The conditions noted are these: 10 µM unless noted.
Assay [11] relates to EKVX NSCLC. The conditions noted are these: 10 µM unless noted.
Assay [12] deals with SN12C renal. Conditions: 10 µM unless noted.
The subject of assay [13] is UO-31 renal. Conditions: 10 µM unless noted.
Assay [14] deals with ACHN renal. Conditions: 10 µM unless noted.
For assay [15], the system named is CAKI-1 renal. The conditions noted are these: 10 µM unless noted.
Assay [16] has as its system CCRF-CEM leukemia. Conditions: 10 µM unless noted.
Assay [17] relates to MOLT-4 leukemia. The conditions noted are these: 10 µM unless noted.
Assay [18] concerns SR leukemia. Conditions: 10 µM unless noted.
The test system of assay [19] is TK-10 renal. Conditions: 10 µM unless noted.
Assay [20] relates to A498 renal. The conditions noted are these: 10 µM unless noted.

This is part of a sample that, as a whole, favours compounds with a hit. Of some 83,000 tested, about 20% had one in any assay.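 Compound tested at a single concentration for 48 hours in 96-well plates; a percent growth value below 10 was scored as active.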 Values without a mark were called inactive. Activity calls are given as the source filed them.

For the compound `COc1ccccc1C1=C(Br)C(=O)c2nc(C)ccc2C1=O`, the growth was 101% in assay [1]; 94.4% in [2]; 101% in assay [3]; 102% in assay [4]; 101% in assay [5]; 100% in assay [6]. Also, the growth is 88.9% in assay [7]; 97.1% in assay [8]; 104% in assay [9]; 97.2% in assay [10]; 99.5% in assay [11]; 92.4% in [12]. Moreover, the growth in [13] was 77.2%; in assay [14], 19.9%; in assay [15], 98.4%; in assay [16], 92%; in assay [17] it was 117%; in [18], 105%.

Consider `CNCCNc1nc2ccccc2c2c(=O)c3cccc(OC)c3sc12`, for which the growth in assay [1] is -17.5% (active); in [2], 26.2%; in [3] it was 42%; in assay [4], -45.2% (active); in assay [5] it was 26.1%; in assay [6], 57.9%. The growth in assay [7] is 44.4%; in [8], 12.2%; in [9] it was 62.3%; in assay [10], 73.1%; in [11], 22.8%; in assay [12], 45.2%. Besides, the growth in assay [13] is 24.9%; in [19], 44.1%; in assay [14] it was 12.5%; in assay [15], 36.1%; in [16] it was 12.2%; in assay [17] it was 0.177% (active). Moreover, the growth in [18] was -1.21% (active).

Consider `COC(=O)/C(=C\c1c(-c2ccccc2)[nH]c2ccccc12)S(C)(=O)=O`, for which the growth is 8.37% (active) in [1]; -4.33% (active) in assay [2]; 37.6% in assay [3]; 26.4% in [4]; 25.6% in [5]; 14.3% in assay [6]. Also, the growth is 37.1% in assay [7]; 45.1% in [8]; 36.1% in [9]; 39.1% in [10]; 58% in assay [11]; 59.4% in assay [12]. Besides, the growth in assay [13] is 41.5%; in [19], 67.2%; in assay [14] it was 56.8%; in assay [15], 46.4%; in assay [17], 25.6%; in [18] it was 45.1%.

As to `COc1ccc(Cn2cc(Cn3cc(C=C4C(=O)NC(=O)NC4=O)c4ccccc43)nn2)cc1`, the growth was 117% in assay [1]; 78.1% in [2]; 90.4% in assay [3]; 92.3% in [4]; 84.8% in assay [5]; 60.7% in assay [6]. The growth in [7] was 64.6%; in assay [8] it was 79.4%; in assay [9], 102%; in [10] it was 85.8%; in assay [11], 99.4%; in assay [12] it was 85.8%. The growth in assay [13] was 56.3%; in assay [14] it was 91.4%; in [15], 70.1%; in [16], 85%; in [17], 75.3%.

With `Cc1ccc(NCCNCC(O)CO)c2c(=O)c3ccccc3sc12` (centres undefined), the growth in assay [1] is -61.1% (active); in [2], 44.6%; in [3], 26.3%; in [4] it was 9.2% (active); in assay [5], 13.6%; in assay [6] it was -81% (active). Further, the growth was -49.9% (active) in [7]; -95.2% (active) in assay [8]; 1.81% (active) in [9]; 75.8% in assay [10]; 43.3% in assay [11]; 19.7% in [12]. For the same compound, the growth in [13] was -24% (active); in assay [14], -46.3% (active); in assay [15], 39.2%; in assay [20], 43.2%; in assay [16], 22.2%; in assay [17] it was 9.37% (active). The growth in [18] was -9.74% (active).

Turning to `Cc1cccc2c(=O)c3c(sc12)c(N1CCNCC1)nc1ccccc13`, the growth in [1] was 6.4% (active); in assay [2], 50%; in [3], 82.6%; in [4] it was 59.9%; in assay [5], 69.9%; in assay [6], 80.2%. In addition, the growth in assay [7] is 89.9%; in assay [8], 10.3%; in assay [9], 80.1%; in [10], 98.2%; in [11], 68.9%; in [12] it was 69.8%. Besides, the growth was 36.7% in assay [13]; 46% in [14]; 54.8% in assay [15]; 62.4% in [16]; 33.8% in assay [17]; -17% (active) in [18].

Regarding `O=c1c2cccc(F)c2sc2c(N3CCNCC3)nc3ccccc3c12`, the growth is -45.4% (active) in assay [1]; 35.3% in assay [2]; 46.5% in assay [3]; 10.3% in assay [4]; 39.8% in [5]; 56.2% in [6]. Besides, the growth in assay [7] was 54%; in [8], 19.9%; in assay [9], 69.1%; in [10], 95%; in [11] it was 48.2%; in assay [12], 46.5%. Moreover, the growth is 23% in [13]; 53% in [19]; 16% in assay [14]; 39.4% in assay [15]; 13.2% in [16]; -18.8% (active) in assay [17]. For the same compound, the growth in [18] is 3.21% (active).

Regarding `CC1=C(C(=O)OCC2CCN(C(=O)OC(C)(C)C)CC2)[C@H](c2cccc(C#N)c2)C2=C(CC(C)(C)CC2=O)N1`, the growth was 30.9% in [1]; 62.5% in assay [2]; 51.7% in [3]; 47.6% in assay [4]; 59.4% in assay [5]; 20.5% in [6]. The growth in assay [7] is 43.5%; in assay [8], 15.2%; in assay [9], 68.4%; in assay [10], 75.3%; in assay [11] it was 62.6%; in [12], 52.9%. Besides, the growth in [13] is 57.8%; in assay [14] it was 35.4%; in assay [15] it was 52.4%; in assay [16], 40.5%; in assay [17] it was 25.3%.

For `O=C(c1nc2ccccc2[nH]1)C1C(c2ccc([N+](=O)[O-])cc2)C2CC3CCCCC3N2[C@@]12C(=O)Nc1cc(Cl)ccc12` (some centres undefined), the growth was 18.5% in assay [1]; 27.4% in [2]; 27.5% in assay [3]; 25.5% in assay [4]; 22.3% in [5]; -57.1% (active) in [6]. Also, the growth is 20.5% in assay [7]; 25.1% in [8]; 44.9% in [9]; 48.3% in assay [10]; 16.6% in assay [11]; 34.1% in [12]. In addition, the growth in [13] is 13.1%; in assay [14] it was 18.4%; in [15] it was 41.5%; in assay [20], -1.18% (active); in assay [16], 24.2%; in [17], 8.23% (active). In [18], the growth is 19.6%.
